The values that follow come from PubChem BioAssay (Tox21).

SMILES strings stand for the structures. “And” between values parts separate entries of the source, which are not always exact repeats. Identical values can stand only once. Inconclusive results are not listed. Where a structure was tested more than once in an assay, its records may differ in their call. The source made the active and inactive calls. The call rests on the fitted dose curve; in most records, active means well fitted curve in the direction sought with a large enough effect in the repeat runs; inconclusive means weak or mixed curves; inactive means no such curve, though single readings can be large; an effect the other way counts as inactive or inconclusive. Positions of bridges follow the written chain, without caps; N, C: chain ends. Non-standard residues stand in square brackets, D forms with d. Residues, ends and D or L forms follow the SMILES beside them. *: point of attachment. X1 = CC[C@@H](C)[C@@H](N)C1=N[C@H](C(=O)*)CS1; d(aIle) = CC[C@H](C)[C@@H](N)C(=O)O; dOrn = NCCC[C@@H](N)C(=O)O

A short description of experiment [1]: qHTS assay to identify small molecule antagonists of the glucocorticoid receptor (GR) signaling pathway - cell viability counter screen (AID 720693). Further: nearly all actives have a fitted effect of over 55% in size. A general note: qHTS replaces the single test concentration by a dilution series.
Experiment [2] can be described thus: qHTS assay for identifying genotoxic compounds that show differential cytotoxicity against isogenic chicken DT40 cell lines with known DNA damage response pathways - wild type cell line (AID 743012). Further: nearly all actives have a fitted effect of over 60% in size. Put shortly:
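Parental DNA repair-proficient DT40 cells, 300 per well, were pre-incubated ~0.5 h at 37 C/5% CO2, pin-dosed with compounds in DMSO, then incubated 40 h. Viability was read as CellTiter-Glo luminescence after 30 min at room temperature.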

Experiment [3] is described as follows: qHTS assay for identifying genotoxic compounds that show differential cytotoxicity against isogenic chicken DT40 cell lines with known DNA damage response pathways - Rev3 mutant cell line (AID 743014). Further: nearly all actives have a fitted effect of over 55% in size.
A short description of experiment [4]: qHTS assay for identifying genotoxic compounds that show differential cytotoxicity against isogenic chicken DT40 cell lines with known DNA damage response pathways - Rad54/Ku70 mutant cell line (AID 743015). Further: nearly all actives have a fitted effect of over 60% in size.
Experiment [5] in a line: qHTS assay to identify small molecule antagonists of the androgen receptor (AR) signaling pathway - cell viability counter screen (AID 743033; further: nearly all actives have a fitted effect of over 45% in size).
Experiment [6] in a line: qHTS assay to identify small molecule antagonists of the androgen receptor (AR) signaling pathway using the MDA cell line - cell viability counter screen (AID 743041; further: nearly all actives have a fitted effect of over 45% in size). Put shortly: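 Viability counter screen run alongside the AR antagonist reporter: cells seeded 5 h before compound, R1881 added, 16 h incubation at 37C without CO2, fluorescent CellTiter-Fluor signal quantified.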
Potency means the concentration at half of the fitted maximal effect.

In the case of `CN(Cc1ccccc1)Cc1ccccc1`, the Potency result in experiment [1], in experiment [2], in experiment [3], in experiment [4], in experiment [5] and in experiment [6] was “inactive” each time.
Regarding `Cc1cnc(C(=O)O)c[n+]1[O-]`, the Potency result in experiment [1], in experiment [2], in experiment [3], in experiment [4], in experiment [5] and in experiment [6] was “inactive” throughout.
Regarding `C=CC(N)CCC(=O)O` (stereo unspecified), the Potency result in experiment [1], in experiment [2], in experiment [3], in experiment [4], in experiment [5] and in experiment [6] was “inactive” in each case.
Take `CC/C(=C(/CC)c1ccc(OP(=O)(O)O)cc1)c1ccc(OP(=O)(O)O)cc1`: the Potency entry in experiment [1], in experiment [2], in experiment [3], in experiment [4], in experiment [5] and in experiment [6] was “inactive” each time.
Regarding `COC1=C(OC)C(=O)C(C/C=C(\C)CC/C=C(\C)CC/C=C(\C)CC/C=C(\C)CC/C=C(\C)CC/C=C(\C)CC/C=C(\C)CC/C=C(\C)CC/C=C(\C)CCC=C(C)C)=C(C)C1=O`, the Potency result in experiment [1], in experiment [2], in experiment [3], in experiment [4], in experiment [5] and in experiment [6] was “inactive” in each case.
Take `NC(=O)[C@H]1O[C@@H](O)[C@H](O)[C@@H](O)[C@@H]1O`: the Potency result in experiment [1], in experiment [2], in experiment [3], in experiment [4], in experiment [5] and in experiment [6] was “inactive” in each case.
Consider `CC[C@@H](C)[C@@H](N)C1=N[C@H](C(=O)N[C@@H](CC(C)C)C(=O)N[C@@H](CCC(=O)O)C(=O)N[C@@H](C(=O)N[C@@H]2CCCCNC(=O)[C@@H](CC(N)=O)NC(=O)[C@@H](CC(=O)O)NC(=O)[C@@H](Cc3cnc[nH]3)NC(=O)[C@@H](Cc3ccccc3)NC(=O)[C@@H]([C@H](C)CC)NC(=O)[C@@H](CCCN)NC2=O)[C@@H](C)CC)CS1` (X1-LE[d(aIle)][dK][dOrn][dI][dF][dH][dD][dN]; lactam 4-C), for which the Potency entry in experiment [1], in experiment [2], in experiment [3], in experiment [4], in experiment [5] and in experiment [6] was “inactive” each time.
Turning to `CCCCCCCCCCCCCC(=O)OCC(COP(=O)([O-])OCC[N+](C)(C)C)OC(=O)CCCCCCCCCCCCC` (stereo unspecified), the Potency result in experiment [1], in experiment [2], in experiment [3], in experiment [4], in experiment [5] and in experiment [6] was “inactive” each time.
Take `CC(C)(COP(=O)(O)OP(=O)(O)OC[C@H]1O[C@@H](n2cnc3c(N)ncnc32)[C@H](O)[C@@H]1OP(=O)(O)O)C(O)C(=O)NCCC(=O)NCCS` (stereo partly specified): the Potency entry in experiment [1], in experiment [2], in experiment [3], in experiment [4], in experiment [5] and in experiment [6] was “inactive” throughout.
On to `C[C@H](O)CN(C)C`, for which the Potency result in experiment [1], in experiment [2], in experiment [3], in experiment [4], in experiment [5] and in experiment [6] was “inactive” in each case.
On to `C(=C\c1ccncc1)/c1ccccc1`, for which the Potency entry in experiment [1], in experiment [5] and in experiment [6] was “inactive” each time. Also, the Potency result in experiment [2] is “inactive and 26.6 µM (active)”; in experiment [3] it was “inactive and 26.6 µM (active)”; in experiment [4], “inactive and 26.6 µM (active)”.
`Cc1c(N)nc([C@H](CC(N)=O)NC[C@H](N)C(N)=O)nc1C(=O)N[C@H](C(=O)N[C@H](C)[C@@H](O)[C@H](C)C(=O)N[C@H](C(=O)NCCc1nc(-c2nc(C(=O)NCCCCN=C(N)N)cs2)cs1)[C@@H](C)O)[C@@H](O[C@@H]1O[C@@H](CO)[C@@H](O)[C@H](O)[C@@H]1O[C@H]1O[C@H](CO)[C@@H](O)[C@H](OC(N)=O)[C@@H]1O)c1cnc[nH]1`: the Potency result in experiment [1], in experiment [5] and in experiment [6] was “inactive” in each case. The Potency is 4.22 µM (active) and 1.5 µM (active) in experiment [2]; 1.33 µM (active) in experiment [3]; 211 nM (active) and 37.6 nM (active) in experiment [4].
On to `C/C(=C(/CCO)SSCC1CCCO1)N(C=O)Cc1cnc(C)nc1N` (stereo unspecified), for which the Potency entry in experiment [1], in experiment [5] and in experiment [6] was “inactive” each time. For the same compound, the Potency in experiment [2] is 23.7 µM (active) and 11.9 µM (active); in experiment [3] it was 23.7 µM (active); in experiment [4], 26.6 µM (active).
As for `CCCCC[C@H](O)/C=C/[C@@H]1[C@@H](C/C=C\CCCC(=O)O)[C@@H](O)C[C@H]1O`, the Potency result in experiment [1], in experiment [2], in experiment [3], in experiment [4], in experiment [5] and in experiment [6] was “inactive” each time.
With `CCc1cn([C@H]2C[C@H](O)[C@@H](CO)O2)c(=O)[nH]c1=O`, the Potency entry in experiment [1], in experiment [2], in experiment [3], in experiment [4], in experiment [5] and in experiment [6] was “inactive” each time.
Consider `CCCCCCCCCCCC[n+]1ccc2ccccc2c1`, for which the Potency in experiment [1] is 9.52 µM (active); in experiment [2], 168 nM (active); in experiment [3], 0.298 µM (active); in experiment [4], 0.266 µM (active); in experiment [5], 3.01 µM (active); in experiment [6] it was 5.96 µM (active).
Turning to `N=C(N)n1cccn1`, the Potency result in experiment [1], in experiment [2], in experiment [3], in experiment [4], in experiment [5] and in experiment [6] was “inactive” in each case.
For `CS(=O)(=O)c1ccc([C@@H](O)[C@@H](COC(=O)CN)NC(=O)C(Cl)Cl)cc1`, the Potency result in experiment [1], in experiment [5] and in experiment [6] was “inactive” throughout. The Potency was 5960 nM (active) in experiment [2], 6.68 µM (active) in experiment [3] and 7.5 µM (active) in experiment [4].
As to `COc1cc2c(cc1OC)[C@@H](Cc1cc(OC)c(OC)c(OC)c1)[N+](C)(CCCOC(=O)CC/C=C/CCC(=O)OCCC[N+]1(C)CCc3cc(OC)c(OC)cc3[C@H]1Cc1cc(OC)c(OC)c(OC)c1)CC2` (stereo partly specified), the Potency entry in experiment [1], in experiment [2], in experiment [3], in experiment [4], in experiment [5] and in experiment [6] was “inactive” throughout.
Regarding `C1CCc2nnnn2CC1`, the Potency entry in experiment [1], in experiment [2], in experiment [3], in experiment [4], in experiment [5] and in experiment [6] was “inactive” in each case.
For the compound `C[C@H](NCCc1ccc(O)cc1)[C@H](O)c1ccc(O)cc1`, the Potency entry in experiment [1], in experiment [2], in experiment [3], in experiment [4], in experiment [5] and in experiment [6] was “inactive” in each case.
